Inconclusive results are not listed. A call without a number means that no potency is given here. The source made the active and inactive calls. The call rests on the fitted dose curve; in most records, active means well fitted activation curve with a large enough effect; inconclusive means small, poorly fitted or top-dose-only effect; inactive means no such curve, though single readings can be large or run the other way.
Assay: qHTS assay for re-activators of p53 using a Luc reporter: Hit Validation with no p53 Expressed
How it was run: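 Without p53 expression, cells (1000/well, Opti-MEM + 10% FBS) were exposed 24 h at 37 deg C to compounds in a 1:5 series from 10 mM stock (top 46.1 µM in well). Luminescent signal read 10 min after Amplite addition; actives flag unspecific activation.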
Potency means the concentration at half of the fitted maximal effect.

SMILES | Potency
N#C/C(=C/c1ccccc1[N+](=O)[O-])c1nc(C2CC2)cs1 | inactive
Cc1cc(C(=O)COc2ncnc3sccc23)c(C)n1C1CC1 | inactive
Cn1ncc([N+](=O)[O-])c1C(=O)Nc1ccc(C2CCCCC2)cc1 | inactive
Cc1ccc(C(=O)NCC(=O)N2CCCCCC2)cc1 | inactive
Cn1c(C(=O)Nc2ccc3c(c2)OCCO3)cc2sccc21 | 1160 nM (active)
O=C(c1ccco1)n1c(=S)nc2ccccn21 | inactive
CCCCC(=O)NC(c1ccc(Cl)cc1Cl)c1ccc2cccnc2c1O (stereo unspecified) | inactive
CCc1nnc(NC(=O)C2Cc3ccccc3CN2S(=O)(=O)c2cccs2)s1 (stereo unspecified) | inactive
O=c1oc(CCO)cc2ccc(C#Cc3ccsc3)cc12 | inactive
N/C(=N\OC(=O)c1ccccc1Cl)c1ccc(Cl)cc1 | inactive
COc1ccccc1-c1cc(C(=O)Nc2cc(C)on2)no1 | inactive
COc1ccc(-c2csc(NCc3ccco3)n2)cc1C | inactive
Cc1cc([N+](=O)[O-])ccc1NC(=O)/C=C/c1cccs1 | inactive
Cc1cc(C)cc(OCC(=O)NNC(=O)c2ccccn2)c1 | inactive
COC(=O)CSc1nc2cc(OC)ccc2cc1C#N | inactive
Cc1cccc(Nc2cc(=O)[nH]c(=O)[nH]2)c1C | inactive
O=C(Cn1cc(SCc2ccc(F)cc2)c2ccccc21)N1CCOCC1 | inactive
Cc1cnc(C(=O)OCC(=O)Nc2ccc(OCc3ccccc3)cc2)cn1 | inactive
CC1=CN2C(=N)/C(=C/c3ccc(C)o3)C(=O)N=C2S1 | inactive
CC(C)OC(=O)CCCCCN1C(=O)CSC1=S | inactive
c1ccc(-c2nnc(-c3ccccn3)nc2NC2CCCCC2)cc1 | inactive
COc1cc(NC(=O)CN2C(=O)COc3ccc(S(=O)(=O)N4CCCC4)cc32)cc(OC)c1 | inactive
O=C(CNC(=O)c1cccc(F)c1)N/N=C/c1cc(Br)ccc1OC(=O)/C=C/c1ccco1 | inactive
O=C(CSc1nnc(-c2ccc3c(c2)OCCO3)o1)N1CCCC1 | inactive
O=C(CSc1nnc(-c2ccc(O)cc2)o1)Nc1ccc2c(c1)OCCO2 | inactive
COc1ccc(-c2nc(-c3ccc(NC(=O)c4ccncc4)cc3)no2)cc1OC | inactive

Reference: PubChem BioAssay AID624331 (National Center for Advancing Translational Sciences (NCATS), 2012)
